Active and inactive are the calls of the source.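 How the source made its calls: active means inhibition above 20% together with a positive visual image hit; inconclusive means visual image hit but inhibition not above 20%; inactive means no visual image hit.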

This assay in a line: inhibitors of TNFa-induced NFkB p65 translocation, primary screen, imaging, HUVEC, MLSMR starter and 10KST1 sets (AID 438).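 Further: compound added about 3h40 before a 20 min TNFalpha stimulation.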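 On inhibition: signal is the nuclear over cytoplasmic p65 intensity ratio per well.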 The following applies: HUVEC TNFa-induced p65 nuclear translocation; cell count: measured here: nuclei count (cytotoxicity indicator), at 2.08 µM; inhibition: at 2 µM, stronger effect = higher value, 0% TNFa-plus-vehicle, 100% no-TNFa wells.
Consider `Cn1cnc2c1c(=O)n(Cc1cccc(Br)c1)c(=O)n2C`, for which the inhibition is 1.4% (inactive) and the cell count came to 320.
In the same order, the values of `O=C(NC1CCCCC1)C1CCCN1C(=O)NCc1ccccc1` (stereo not given) are 3.4% (inactive) and 317.
In the same order, the values of `CCOC(=O)c1ccc(NC(=O)COc2ccc(-n3cnnn3)cc2)cc1` are -0.5% (inactive) and 354.
In the same order, the values of `Cc1cc(C)c2c(=O)n(CC(=O)NCCCN3CCOCC3)sc2n1` are 8.2% (inactive) and 594.
Turning to `Cc1cccc2sc(NC(=O)CN(C)S(=O)(=O)c3cccs3)nc12`, the cell count turned out to be 601 and the inhibition is -25.8% (inactive).
In the case of `CCCc1nc(NCc2ccncc2)c2nnn(Cc3ccccc3F)c2n1`, the cell count is 711 and the inhibition is -6.1% (inactive).
In the same order, the values of `O=S1(=O)CCC(NS(=O)(=O)/C=C/c2ccccc2)C1` (stereo not given) are 566 and -1.6% (inactive).
Consider `O=C(NCC1CCCO1)C1CCCN(S(=O)(=O)c2cccc3nsnc23)C1` (stereo not given), for which the inhibition is -1.6% (inactive) and the cell count was determined as 801.
Take `COc1ccccc1NC(=O)N(C1CCCC1)C1CCN(C(C)=O)CC1`: the inhibition was 18.5% (inactive) and the cell count was 830.
In the same order, the values of `O=C1NC(Cc2c[nH]c3ccccc23)C(=O)N1CCOc1ccccc1` (stereo not given) are 4.9% (inactive) and 674.
In the case of `COC(=O)C(C)Sc1nnc2n(-c3cccc(C)c3)c(=O)c3c4c(sc3n12)CCCC4` (stereo not given), the cell count is 660 and the inhibition is 9.4% (inactive).
Regarding `COc1ccc2[nH]c(=O)c(CN(CC3CCCO3)C(=O)Nc3ccc(F)cc3)cc2c1` (stereo not given), the cell count is 621 and the inhibition was 3% (inactive).
In the same order, the values of `Cc1nc2ccccc2c2oc(C(=O)NCC3COc4ccccc4O3)cc12` (stereo not given) are 532 and 7.6% (inactive).
In the same order, the values of `CCN(Cc1cc2ccccc2[nH]c1=O)S(=O)(=O)c1ccccc1` are 642 and 7.5% (inactive).
For the compound `CC(=O)NC(=O)NC1CSCC1OC(C)=O` (stereo not given), the inhibition was 1.2% (inactive) and the cell count stood at 590.
Turning to `COc1ccc(S(=O)(=O)NCC(c2cccnc2)N2CCN(c3ccc(F)cc3)CC2)cc1C` (stereo not given), the inhibition was -19.1% (inactive) and the cell count was found to be 234.
On to `COCCn1c(CN2CCN(c3cccc(Cl)c3)CC2)nc2c1c(=O)n(C)c(=O)n2C`, for which the inhibition was -6.3% (inactive) and the cell count was 712.
In the same order, the values of `CC1(C)CC(CCNC(=O)c2ccco2)CC(C)(C)N1` are 2.3% (inactive) and 387.
In the same order, the values of `O=C1c2ccccc2C(=O)N1C/C=C/c1ccccc1` are 6.3% (inactive) and 320.
As to `CCn1c(SCc2cccc(C(F)(F)F)c2)nnc1-c1ccco1`, the inhibition was 4.8% (inactive) and the cell count turned out to be 616.
For `c1ccc(-c2nnc(CSc3nncs3)o2)cc1`, the cell count is 322 and the inhibition is 16.3% (inactive).
In the same order, the values of `Cc1ccc(C)c(N2CCN(S(=O)(=O)c3ccc4c(c3)OCCO4)CC2)c1` are 521 and -2.6% (inactive).
In the same order, the values of `CCOc1cccc(-n2nnnc2-c2ccc(OC)cc2)c1` are 208 and 1.2% (inactive).
In the same order, the values of `CCOC(=O)C1CCCN(C(=O)c2ccc(CS(=O)(=O)c3ccc(Br)cc3)o2)C1` (stereo not given) are 509 and -3% (inactive).
Consider `C=CCSC1=C(C#N)C(c2ccccc2Cl)CC(=O)N1` (stereo not given), for which the cell count was found to be 407 and the inhibition was -6.5% (inactive).

For orientation: inhibition means the relative decrease from the control value, in per cent.

Values taken from PubChem BioAssay.
